Results reported in the supplement of paper PMC9262897, “Low-cost anti-mycobacterial drug discovery using engineered E. coli” (Nature Communications, 2022).
Counter-ions that a name gives are not always drawn. ± gives the standard deviation of the averaged measurements.

tested on: E. coli TESEC Mtb DapB; test: growth (OD600 after 10 h); higher = more growth (less inhibition); settings: arabinose induction (level): High; compound 0.1 mM; raw OD600 reference: median of DMSO wells […], cell-free background 0.041
Description: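 TESEC E. coli strains in which the native enzyme is deleted and replaced by arabinose-inducible Mtb Asd, DapB, CysH or TrpD, each grown in its selective medium. Strains were screened against the Prestwick library at 0.1 mM and 1% DMSO in 384-well format at low and high arabinose induction. Growth is read as OD600 after 10 h in triplicate.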

SMILES | growth
CC1(C)O[C@@H]2C[C@H]3[C@@H]4C[C@H](F)C5=CC(=O)C=C[C@]5(C)[C@@]4(F)[C@@H](O)C[C@]3(C)[C@]2(C(=O)CO)O1 [Fluocinolone acetonide] | 0.188 ± 0.019
O=C1CC[C@@H](C(=O)N2CSC[C@H]2C(=O)O)N1 [Pidotimod] | 0.191 ± 0.013
Cc1cc(NS(=O)(=O)c2ccc(N)cc2)no1 [Sulfamethoxazole] | 0.185 ± 0.011
CN(Cc1cnc2nc(N)nc(N)c2n1)c1ccc(C(=O)N[C@@H](CCC(=O)O)C(=O)O)cc1 (racemic) [Amethopterin (R,S)] | 0.192 ± 0.033
CN(C)CCCN1c2ccccc2CCc2ccc(Cl)cc21 [Clomipramine hydrochloride] | 0.0466 ± 0.00055
CN1CCN2c3ccccc3Cc3ccccc3C2C1 (stereo unspecified) [Mianserine hydrochloride] | 0.189 ± 0.0025
CCCN(CCC)C(=O)C(CCC(=O)O)NC(=O)c1ccccc1 (stereo unspecified) [Proglumide] | 0.205 ± 0.018
CCCCOc1ccc(CC(=O)NO)cc1 [Bufexamac] | 0.18 ± 0.013
CC(C)CC(=O)N[C@H](C(=O)N[C@H](C(=O)N[C@@H](CC(C)C)[C@@H](O)CC(=O)N[C@@H](C)C(=O)N[C@@H](CC(C)C)[C@@H](O)CC(=O)O)C(C)C)C(C)C [Pepstatin A] | 0.172 ± 0.0073
CO[C@@]1(NC(=O)C2SC(=C(C(N)=O)C(=O)O)S2)C(=O)N2C(C(=O)O)=C(CSc3nnnn3C)CS[C@@H]21 (stereo partly specified) [Cefotetan] | 0.0527 ± 0.0035
CC[N+](CC)(CC)CCC(O)(c1ccccc1)C1CCCCC1 (stereo unspecified) [Tridihexethyl chloride] | 0.207 ± 0.026
